This is an account of results in the supplement of paper PMC13380429.

This assay deals with Vero E6 infected with SARS-CoV-2. Kind of assay: inhibition of SARS-CoV-2 cytopathic effect; higher = more antiviral protection, active = above 15. The following applies: 833.33 nM; 48 h.
As for `COc1ccnc(C[S+]([O-])c2nc3cc(OC(F)F)ccc3[nH]2)c1OC` (stereo unspecified) [pantoprazole], the “inhibition of SARS-CoV-2 cytopathic effect” value (from here on “inhibition”) was 0.78% (inactive).

For the compound `C=CC[C@]1(O)CC[C@H]2[C@@H]3CCC4=CCCC[C@@H]4[C@H]3CC[C@@]21C` [allylestrenol], the “inhibition” value is 1.07% (inactive).

Turning to `C[C@H](/C=C/[C@H](C)C(C)(C)O)[C@H]1CC[C@H]2/C(=C/C=C3C[C@@H](O)C[C@H](O)C3)CCC[C@]12C` [paricalcitol], the “inhibition” value is 1.21% (inactive).

For the compound `C/C(=N\Nc1nnc2c(n1)[nH]c1c(C)cccc12)c1ccccn1`, the “inhibition” value is 1.06% (inactive).

Regarding `COC(=O)[C@H](c1ccccc1Cl)N1CCc2sccc2C1` [clopidogrel], the “inhibition” value is -3.38% (inactive).

As for `CC(=O)N[C@@H](CS)C(=O)O` [acetylcysteine], the “inhibition” value is 1.93% (inactive).

Turning to `COc1ccc(N2CCOCC2)c2sc(NC(=O)N3CCC(C)(O)CC3)nc12` [tozadenant], the “inhibition” value was -0.08% (inactive).

With `Cc1c(C)c2c(c(C)c1O)CC[C@@](C)(CCC[C@H](C)CCC[C@H](C)CCCC(C)C)O2` [vitamin-E], the “inhibition” value was 0.81% (inactive).

As for `COc1ccn2ncc(-c3nc4[nH]nc(NC(=O)c5ccc(F)cc5)c4cc3F)c2c1`, the “inhibition” value was -3.07% (inactive).

Consider `C[C@@H]1NC(=O)[C@@H]2CCCN2C(=O)[C@H](CC(N)=O)NC(=O)[C@@H]2CSSC[C@H](N)C(=O)N[C@H]3CSSC[C@H](NC1=O)C(=O)N[C@@H]([C@@H](C)O)C(=O)NCC(=O)N[C@H](C(=O)N[C@@H](Cc1ccc(O)cc1)C(=O)O)CSSC[C@H](NC(=O)[C@H](Cc1ccc(O)cc1)NC(=O)[C@H](CCC(=O)O)NC3=O)C(=O)N2` [linaclotide], for which the “inhibition” value is 1% (inactive).

For `O=C(c1c2ccccc2cc2ccccc12)N1CCC(N2CCC[C@@H](C(=O)N3CCOCC3)C2)CC1`, the “inhibition” value is -1.35% (inactive).

As for `CC(=O)NC[C@H]1CN(c2ccc(-c3ccc(CNCc4cnn[nH]4)cc3)c(F)c2)C(=O)O1` [radezolid], the “inhibition” value is -0.64% (inactive).

Take `CCN(CC)CCCCNc1ncc2cc(-c3c(Cl)cccc3Cl)c(NC(=O)NC(C)(C)C)nc2n1`: the “inhibition” value was -1.78% (inactive).

With `CC[C@H]1[C@@H](O)[C@@H]2[C@H](CC[C@]3(C)[C@@H]([C@H](C)CCOS(=O)(=O)O)CC[C@@H]23)[C@@]2(C)CC[C@@H](O)C[C@@H]12`, the “inhibition” value is 1.94% (inactive).

Consider `NCc1c[nH]c(=S)n1[C@H]1CCc2c(F)cc(F)cc2C1` [nepicastat], for which the “inhibition” value is 0.6% (inactive).

For the compound `CC(C)COC(=O)c1ccc(N)cc1` [isobutamben], the “inhibition” value is -2.97% (inactive).

As to `Cc1coc2c1C(=O)C(=O)c1c-2ccc2c(C)cccc12` [tanshinone-I], the “inhibition” value was -2.81% (inactive).

As to `CN[C@@H](C)C(=O)N[C@H](C(=O)N1CCC[C@H]1c1nc(C(=O)c2ccc(F)cc2)cs1)C1CCCCC1`, the “inhibition” value is -3.07% (inactive).

As to `Cc1cccc(C)c1NC(=O)CC12CCCN1CCC2` [pilsicainide], the “inhibition” value was 6.65% (inactive).

As for `CC(=O)c1cc([N+](=O)[O-])c(Sc2ccc(F)cc2F)s1`, the “inhibition” value is -0.14% (inactive).

On to `CCOC(=S)SSC(=S)OCC` [dixanthogen], for which the “inhibition” value was -0.83% (inactive).

With `COc1cc(N)c(Cl)cc1C(=O)OCCCN1CCCCC1`, the “inhibition” value is 4.22% (inactive).

In the case of `COc1ccc(CN(C(=O)[C@@H](N)Cc2c(C)cc(C(N)=O)cc2C)[C@@H](C)c2ncc(-c3ccccc3)[nH]2)cc1C(=O)O` [eluxadoline], the “inhibition” value was 1.03% (inactive).

With `CCOc1cc(C(C)(C)C)ccc1C1=N[C@@](C)(c2ccc(Cl)cc2)[C@@](C)(c2ccc(Cl)cc2)N1C(=O)N1CCN(CCCS(C)(=O)=O)CC1`, the “inhibition” value is 1.64% (inactive).

As for `Cc1ccccc1-n1c(Cn2ncc3c(N)ncnc32)nc2cccc(C)c2c1=O`, the “inhibition” value is -3.58% (inactive).

Turning to `Cc1cccc(Nc2ccncc2S(=O)(=O)NC(=O)NC(C)C)c1` [torasemide], the “inhibition” value was -1.03% (inactive).

With `CC(C)[C@H](CO)Nc1nc(Nc2cccc(Cl)c2)c2ncn(C(C)C)c2n1` [purvalanol-A], the “inhibition” value was 2.68% (inactive).

In the case of `CCn1cc(C(=O)O)c(=O)c2cc(F)c(N3CCN(C)CC3)cc21` [pefloxacin], the “inhibition” value was -0.06% (inactive).

As for `CCOC(=O)c1ncc2[nH]c3ccc(OCc4ccccc4)cc3c2c1COC`, the “inhibition” value is 2.46% (inactive).

Consider `CC(C[N+](C)(C)C)OC(N)=O` (stereo unspecified) [bethanechol], for which the “inhibition” value was -5.89% (inactive).

For `COc1ccc(/C=C/C(=O)Nc2ccccc2C(=O)O)cc1OC` [tranilast], the “inhibition” value was 0.97% (inactive).
